Compounds with a hit are over-represented: about 2.5% of the library has one in this group of screens.
ATG4B inh: ATG4B protease inhibitors, primary screen, biochemical, fluorescence, uHTS; inhibition, % at 8.33 µM; 0.51% of 340,000 active; ATG4B cleavage of LC3-PLA2, NBD-HPC fluorescence, 1 h; in the data active means inhibition above about 40%
Target sequence (Q9Y4P1 whole entry, looked up): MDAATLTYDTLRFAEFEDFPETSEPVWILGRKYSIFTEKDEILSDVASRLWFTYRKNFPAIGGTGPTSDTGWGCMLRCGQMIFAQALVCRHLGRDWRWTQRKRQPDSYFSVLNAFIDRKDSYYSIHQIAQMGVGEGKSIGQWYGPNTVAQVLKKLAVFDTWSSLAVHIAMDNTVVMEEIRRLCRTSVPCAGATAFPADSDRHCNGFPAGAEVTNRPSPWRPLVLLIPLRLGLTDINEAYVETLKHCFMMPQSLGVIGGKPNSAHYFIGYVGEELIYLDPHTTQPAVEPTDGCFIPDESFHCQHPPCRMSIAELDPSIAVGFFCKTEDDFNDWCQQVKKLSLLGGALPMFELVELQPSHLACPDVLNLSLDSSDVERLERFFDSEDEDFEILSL
Mot1-301 SUMO: yeast Mot1-301 growth rescue at high temperature, primary screen, SUMOylation pathway inhibitor project, S. cerevisiae, ATP luminescence, 38.5C; S. cerevisiae Mot1-301 growth rescue; percent above DMSO median, 100 means doubled; growth rescue, % at 18.8 µM; 1% of 320,000 active; AID 2716, 2010;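 active means every valid replicate shows activation above 250% relative to neutral control wells; inactive means the rest, any valid replicate at or below 250%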;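 further: OY570 slx delta 5 strain wells were the positive control but not used for scaling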
Efflux pump inh: inhibitors of Candida efflux pumps in yeast, primary screen, S. cerevisiae, Nile Red, multiplex | inhibition, % at 10 µM | 0.44% of 330,000 active | S. cerevisiae Candida pump triplex;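 active means plate passing quality check with inhibition over a set limit, or well fluorescence over plate mean plus 4 SD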;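 further: Nile Red retained in pooled yeast measured as flow cytometry median fluorescence; 0% = buffer negative control and 100% = Enniatin B positive control; higher means more Nile Red kept so more efflux inhibition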
V-ATPase pHluor: regulators of yeast V-ATPase proton pumping, primary screen, pHLuorin cytosolic pH fluorescence | 0.37% of 350,000 active | response, % at 10 µM | S. cerevisiae; in the data active means response mostly above about 7.3%, no sharp cut-off; inactive means mostly below about 5.4%; further: actives read high
AI-2 QS modul: Vibrio harveyi AI-2 quorum sensing modulators, primary screen, JMH597 strain, luminescence/OD600 ratio; Vibrio harveyi JMH597 AI-2 luminescence/OD600 ratio, 9 h; active compounds read low; strain lacks LuxN and CqsS sensors; 0 = neutral-control median; activity change, % at 7.5 µM; 0.4% of 300,000 active; AID 2094, 2009; in the data active means activity change below about -75%, passing the limit was not always enough; inconclusive means no clear call, values can overlap the other calls;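 further: luminescence divided by OD600 gain over 9 h not by final OD600 alone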
JMH597 growth rt: Vibrio harveyi growth inhibition, confirmation, counter-screen for AI-2 quorum sensing project, JMH597 strain, OD600 absorbance; shares compounds with AI-2 QS modul; 9 h; lacks LuxN and CqsS sensors; growth inhibition, % at 7.5 µM; 1% of 750 active; AID 2726, 2010;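 active means every replicate shows growth inhibition above 50%; inconclusive means at least half, but not all, replicates pass that cutoff; inactive means fewer than half of replicates pass it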
BB721 const-QS lum: luminescence inhibition in constitutive-on V. harveyi, confirmation, counter-screen for LuxS inhibitor project, strain BB721, luminescence readout. 95% of 750 active. shares compounds with AI-2 QS modul. Vibrio harveyi BB721 luminescence, 9 h. inhibition, % at 7.5 µM. AID 2727, 2010;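 active means inhibition above about 80% in every replicate, not just on average, limit read from the data; inconclusive means at least half of replicates past the limit, but not all; inactive means fewer than half of replicates past the limit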
BB721 growth rt: growth inhibition of V. harveyi BB721, confirmation, cytotoxicity control for AI-2 quorum sensing inhibitors, strain BB721, absorbance OD600; 3% of 750 active; growth inhibition, % at 7.5 µM; shares compounds with AI-2 QS modul; Vibrio harveyi BB721 growth, 9 h;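 active means every replicate shows growth inhibition above 50%; inconclusive means at least half but not all replicates above 50% inhibition; inactive means under half of replicates above 50% inhibition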
AI-2 QS JMH597: Vibrio harveyi AI-2 signaling luminescence modulation – JMH597 strain, confirmation; inhibition, % at 7.5 µM; shares compounds with AI-2 QS modul; Vibrio harveyi JMH597 AI-2 quorum sensing luminescence, 9 h; luxN and CqsS knockout, AI-2 only; AID 2736, 2010; 97% of 750 active;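 active means every replicate shows more than 75% inhibition of signal versus neutral control wells; inconclusive means half to three quarters of replicates exceed 75% inhibition; inactive means fewer than half of replicates exceed 75% inhibition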
Mot1 SUMO dose: growth restoration of Mot1-301 yeast on galactose, dose response, SUMO pathway inhibitor project, whole organism, S. cerevisiae, ATP luminescence, cherry-picked samples | S. cerevisiae Mot1-301 galactose growth, 24 h; -100 = growth of slx-deleted rescue strain | growth activity, percent, % at 42 µM | AID 493004, 2010 | 2,300 tested, under 10 active | shares compounds with Mot1-301 SUMO;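 active means Signal drops as the depositor expects, and the fitted half-maximal dose is no more than ten times the top valid tested dose; inconclusive means Poor fit, or a flat curve whose signal drops by 30% to 70%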;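 further: more negative values mean stronger growth rescue toward the control strain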
PLA2 ctr: PLA2 enzyme inhibition, counter-screen for ATG4B inhibitor project, biochemical, single concentration, uHTS hits; shares compounds with ATG4B inh; purified PLA2, NBD-C6-HPC fluorescence, 45 min; inhibition, % at 8.33 µM; 66% of 1,600 active; AID 588402, 2011; in the data active means inhibition above about 50%
Target sequence (P04054 whole entry, looked up): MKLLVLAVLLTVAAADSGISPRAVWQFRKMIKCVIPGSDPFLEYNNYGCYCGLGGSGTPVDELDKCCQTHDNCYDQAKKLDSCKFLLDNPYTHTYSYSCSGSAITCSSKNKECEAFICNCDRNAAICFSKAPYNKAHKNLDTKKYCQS
VATPase regulator: yeast V-ATPase proton pumping modulators, confirmation, S. cerevisiae, pH-sensitive GFP, second cherry-pick. shares compounds with V-ATPase pHluor. S. cerevisiae pHLuorin cytosolic pH, V-ATPase proton transport. response, % at 10 µM. 2% of 980 active. AID 602197, 2012; in the data active means response above about 24%;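 further: plate controls were vehicle wells for no effect and positive control wells for full effect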
Numbers without * were called inactive; ? = inconclusive; . = no result shown; + = active, no number.

SMILES	ATG4B inh	Mot1-301 SUMO	Efflux pump inh	V-ATPase pHluor	AI-2 QS modul	JMH597 growth rt	BB721 const-QS lum	BB721 growth rt	AI-2 QS JMH597	others
Cc1ccc(C(=O)CCC(=O)NC2=NCCS2)cc1	3.4	11.6	-0.1	1.9	.	.	.	.	.	VATPase regulator=-1.8
CCOC(=O)c1c(C)[nH]c(C=Nc2ccccc2)c1O	.	.	.	.	8.2	.	.	.	.
CCC(=O)Nc1nc(CC(=O)Nc2ccccc2OC)cs1	3.4	+	0.1	-1.3	10.0	.	.	.	.	Mot1 SUMO dose=0.3
Nc1nc(SCC(=O)Nc2ccc(Oc3ccccc3)cc2)n[nH]1	-10.4	-1.5	-0.2	-0.8	-89.6*	23.1	94.8*	18.8	97.3*
O=C(NNc1ccccc1)C(=O)NNS(=O)(=O)c1ccc(CCCl)cc1	-5.3	-25.8	-0.3	0.5	35.2	.	.	.	.
COc1ccc(/C=C/C(=O)c2ccc(O)cc2)cc1	-14.5	-16.9	-0.1	9.3*	-92.9*	22.0	97.1*	5.6	97.4*	VATPase regulator=5.0
O=C(Nc1ccc(S(=O)(=O)N2CCCC2)cc1)Nc1ccc(F)cc1F	-4.1	-1.6	-0.1	-3.5	-95.6*	1.6	98.1*	1.5	99.2*
Cc1ccc(NC(=O)C(=O)NCCN2CCN(S(=O)(=O)c3ccccc3)CC2)cc1C	-5.6	138.2	0.1	7.1	15.8	.	.	.	.
NCCCSC1=NCCCN1	13.9	363.0	0.0	0.5	7.9	.	.	.	.	VATPase regulator=2.4
Clc1cccc(CSC2=NCCCN2)c1	0.8	-13.9	-0.2	-1.7	11.1	.	.	.	.	VATPase regulator=2.7
Cc1ccc(NC(=O)Cn2nc(C)c3ccccc3c2=O)cc1	-10.0	368.7*	0.0	-0.5	-84.7*	10.8	96.7*	-4.1	98.1*	Mot1 SUMO dose=0.5
CC(C)C(CCNC(=O)CC(Cc1ccccc1)c1ccco1)c1ccco1 (stereo not given)	22.5	-13.0	0.1	-6.2	20.9	.	.	.	.
CCOC(=O)Cn1c(S(=O)(=O)Cc2ccccc2)nc2ccccc21	-5.4	-6.0	-0.1	-5.1	18.3	.	.	.	.	VATPase regulator=-2.0
CSCCC1NC(=O)N(CC(=O)Nc2c(C(C)C)cccc2C(C)C)C1=O (stereo not given)	-6.9	80.2	0.1	0.2	-3.9	.	.	.	.
COc1cc(-c2nc(CN3CCCCC3CCNC(C)=O)c(C)o2)ccc1F (stereo not given)	-7.2	278.6	0.0	6.6	6.3	.	.	.	.
CCS(=O)(=O)NCC(c1cccnc1)N1CCN(c2ccccc2F)CC1 (stereo not given)	-9.0	-21.9	-0.2	-2.4	29.5	.	.	.	.
Cc1ccccc1-c1nnc(SCc2ccc(F)cc2)o1	17.4	+	0.1	-3.5	-92.0*	24.0	96.8*	69.3	97.3*	Mot1 SUMO dose=-1.0
O=C(NCCc1c[nH]c2ccccc12)C(=O)c1c[nH]c2ccccc12	6.3	14.1	0.0	0.7	-90.1*	24.9	95.7*	5.9	97.3*
CCN(CC)CCCN1C(=O)C(=O)/C(=C(/O)c2ccccc2)C1c1cc(OC)ccc1OC (stereo not given)	-6.3	684.5*	0.0	-1.8	-2.3	.	.	.	.	Mot1 SUMO dose=-0.5
Cc1nn(Cc2ccccc2Cl)c(C)c1C(=O)NCC(c1cccs1)N1CCOCC1 (stereo not given)	4.7	32.4	0.1	-5.0	-17.5	.	.	.	.
COc1ccc(CN2C(=O)C(CC(=O)NCc3cccs3)CC(C(=O)N(C(C)C)C(C)C)=C2C)cc1 (stereo not given)	.	.	.	-1.3	.	.	.	.	.
COc1ccccc1NC(=O)NCCc1c[nH]c2ccccc12	-5.2	839.8*	0.1	-1.8	4.3	.	.	.	.	Mot1 SUMO dose=-0.8
O=C(NCc1ccccc1)c1nc2ccccc2s1	-2.9	7.9	0.0	-3.6	?	-3.0	91.5*	-38.5	93.9*
O=C(Cn1nc(Cc2ccncc2)c2ccccc2c1=O)Nc1cccnc1Cl	-4.7	-22.0	-0.1	0.4	23.0	.	.	.	.
COc1cccc(CNc2ncnc3ccc(-c4c(C)noc4C)cc23)c1	-1.4	-1.4	-0.1	-0.3	.	.	.	.	.
SMILES	ATG4B inh	Mot1-301 SUMO	Efflux pump inh	V-ATPase pHluor	AI-2 QS modul	JMH597 growth rt	BB721 const-QS lum	BB721 growth rt	AI-2 QS JMH597	others
CC(C)C(CCNC(=O)CN1C(=O)c2ccccc2C1=O)c1ccco1 (stereo not given)	-2.8	0.2	-0.1	-0.1	-84.1*	11.8	94.4*	1.9	97.0*
Cc1ccc(CNC(=O)/C=C/c2ccc(Br)o2)cc1	5.2	-0.7	0.2	0.0	-93.9*	23.0	98.7*	?	98.9*
CCOc1ccc(NC(=O)CN2C(=O)CSC(C)C2=O)cc1 (stereo not given)	-4.2	-12.4	0.0	3.7	-78.3*	16.4	91.3*	9.6	93.3*
Cc1ccc(SCCNC(=O)/C=C/c2ccc(Cl)cc2)cc1	9.5	67.1	0.2	-0.1	15.3	.	.	.	.
C/C(=N\NC(=O)c1cccc(N/N=C(\C)c2ccco2)c1)c1ccco1	3.7	.	.	-3.5	44.6	.	.	.	.
O=C(Nc1ccc(-c2noc(CCc3ccccc3)n2)cc1)c1ccco1	6.9	-18.7	0.2	1.3	-81.4*	50.1	90.6*	92.9*	93.4*
Cc1ccc(C)c(NC(=O)COC(=O)c2cccc(S(=O)(=O)N3CCCC3)c2)c1	.	.	.	-1.8	.	.	.	.	.
CCCn1c(=S)[nH]c2cc(C(=O)N3CCc4ccccc43)ccc2c1=O	65.4*	-26.7	0.1	1.4	?	-4.3	84.8*	-10.5	88.7*	PLA2 ctr=39.4
Cc1ccc(CNS(=O)(=O)c2ccc3c(c2)NC(=O)CO3)cc1	3.9	5.3	-0.2	-1.1	25.0	.	.	.	.
O=C(CN1CCc2ccccc21)NN1CC(=O)N(c2ccc(Cl)cc2)CC1=O	-9.9	483.7*	0.0	0.8	22.2	.	.	.	.	Mot1 SUMO dose=-0.7
CN(Cc1ccccc1)C(=O)c1[nH]cnc1C(=O)NCC(=O)OCc1ccccc1	12.5	-13.3	-0.1	-0.5	2.9	.	.	.	.

Bioassay records from PubChem BioAssay.
